Experimental findings from PubChem BioAssay AID1645838 (ICCB-Longwood Screening Facility, Harvard Medical School, 2021) are described below.

This experiment can be described thus: modulators of mitochondrial supercomplex assembly, cell-based, luminescence, Hoechst nuclei count (AID 1645838).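 As to all read-outs here: control cybrid cells.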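 As to z-score: higher means more mitochondrial supercomplex formation.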 As to conditions: Cells, luminescence/Hoechst cell count ratio, supercomplex reporter; for z-score: stronger effect = higher value; for cell count: measured here: cell number, Hoechst nuclei count.
The mark [1] stands for this setting: library stock concentration (final well concentration not given) 80 uM.
Setting [2] is: library stock concentration (final well concentration not given) 400 uM.
Where [3] appears, read: library stock concentration (final well concentration not given) 2 mM.
Setting [4] is: library stock concentration (final well concentration not given) 10 mM.
Setting [5] is: library stock concentration (final well concentration not given) 46 uM.
Where [6] appears, read: library stock concentration (final well concentration not given) 278 uM.
Where [7] appears, read: library stock concentration (final well concentration not given) 1.67 mM.

Screen size: about 2,000 compounds; about 100 (5%) were called active. This is one part of a sample in which actives are shown more often than they occur. Rule as the data show it: active = z-score above about 2; inactive = the rest.

As for `COCC(c1ccc(C(F)(F)F)cc1)N1CCN(C2(C)CCN(C(=O)c3c(C)ncnc3C)CC2)CC1C` (centres undefined), the z-score reads like this: under setting [1], -0.275 (inactive); under setting [2], -0.0621 (inactive); under setting [3], -0.0993 (inactive); under setting [4], 0.309 (inactive). In addition, the cell count is, setting by setting: under setting [1], 6100; under setting [2], 5370; under setting [3], 5980; under setting [4], 5030.
With `CC(C(=O)Nc1cccc(N=Cc2c(O)ccc3ccccc23)c1)c1ccccc1` (centres undefined), the z-score is -0.78 (inactive) and the cell count came to 5730.
Consider `COc1ccccc1Oc1c(NS(=O)(=O)c2ccc(C)cn2)nc(-c2ccncc2)nc1OC`, for which the z-score reads like this: under setting [5], -0.0599 (inactive); under setting [6], -0.113 (inactive); under setting [7], 0.0903 (inactive); under setting [4], 0.0187 (inactive). Also, the cell count reads like this: under setting [5], 7280; under setting [6], 6760; under setting [7], 7600; under setting [4], 7550.
Regarding `CCCCCCCCCCCCCCCC(=O)OC[C@H](COP(=O)([O-])OCC[N+](C)(C)C)OC(=O)CCCCCCCC(=O)/C=C/C(=O)O`, the z-score is -0.738 (inactive) and the cell count came to 5950.
`CCCCC[C@H](O)/C=C/[C@@H]1[C@H](C/C=C\CCCC(=O)O)[C@@H](O)C[C@H]1O`: the z-score is -0.418 (inactive) and the cell count was 5540.
Regarding `Cc1cc(Nc2ccc(NC(=O)c3ccc(Nc4ccnc5ccccc45)cc3)cc2)nc(N)n1`, the outcome (library stock 10 mM) is “inactive; censored for cell count”. Moreover, the z-score was -0.573 (inactive) under setting [1], -0.616 (inactive) under setting [2] and -0.871 (inactive) under setting [3]. In addition, the cell count under setting [1] is 6440, the cell count under setting [2] worked out at 6580 and the cell count under setting [3] was found to be 6140.
Turning to `Cc1cc(Nc2cc(NC(=O)c3c(Cl)cccc3Cl)ccn2)nc(N)n1`, the outcome (library stock 10 mM) was inactive. Besides, the z-score by setting is: under setting [5], -0.552 (inactive); under setting [6], 2.25 (active); under setting [7], 7.34 (active). Besides, the cell count runs as follows: under setting [5], 7000; under setting [6], 3680; under setting [7], 1560.
As for `O=C(Nc1ccc(S(=O)(=O)Nc2ccccc2Cl)c(Cl)c1)c1ccccn1`, the z-score reads like this: under setting [1], -0.0523 (inactive); under setting [2], 0.247 (inactive); under setting [3], 0.0843 (inactive); under setting [4], -0.408 (inactive). For the same compound, the cell count runs as follows: under setting [1], 5940; under setting [2], 5620; under setting [3], 5480; under setting [4], 5970.
Turning to `COc1ccc(C(=O)C(=O)c2ccccc2)cc1`, the z-score reads like this: under setting [5], -0.147 (inactive); under setting [6], -0.127 (inactive); under setting [7], -0.0906 (inactive); under setting [4], -0.261 (inactive). Besides, the cell count was found to be 5340 under setting [5], 4770 under setting [6], 4920 under setting [7] and 4940 under setting [4].
Regarding `CCCCCCCCCCCCCCCC(=O)SCCOP(=O)([O-])OCC[N+](C)(C)C`, the z-score was 0.0631 (inactive) and the cell count came out at 5610.
Turning to `COc1cc(C(=O)N2CCC(N3CCN(C)CC3)CC2)ccc1Nc1ncc2c(n1)N(C)c1ccccc1C(=O)N2C`, the z-score was -0.05 (inactive) under setting [1], 0.293 (inactive) under setting [2], 2.34 (active) under setting [3] and 4.4 (active) under setting [4]. Besides, the cell count stood at 4870 under setting [1], 4880 under setting [2], 4160 under setting [3] and 3320 under setting [4].
As for `COc1cc(C(=O)NC2CCN(C)CC2)ccc1Nc1ncc2c(n1)N(C1CCCC1)C(C)CC(=O)N2C` (centres undefined), the outcome (library stock 10 mM) is “inactive; censored for cell count”. The z-score was -0.18 (inactive) under setting [1], -0.538 (inactive) under setting [2] and -0.076 (inactive) under setting [3]. For the same compound, the cell count is, setting by setting: under setting [1], 4460; under setting [2], 4710; under setting [3], 4310.
For `CCC1C(=O)N(C)c2cnc(Nc3ccc(C(=O)NC4CCN(C)CC4)cc3OC)nc2N1C1CCCC1` (centres undefined), the outcome is, setting by setting: (library stock 80 µM) “inactive; censored for cell count”; (library stock 400 µM) “inactive; censored for cell count”; (library stock 2 mM) “inactive; censored for cell count”; (library stock 10 mM) “inactive; censored for cell count”.
Regarding `CCCCC[C@@H](O)/C=C/[C@@H]1[C@H](C/C=C\CCCC(=O)O)[C@@H](O)C[C@H]1O`, the z-score is -0.594 (inactive) and the cell count turned out to be 5750.
As to `COCCOc1ccc2c(c1)ncn2-c1ccc2cccc(N3CCC(N)CC3)c2n1`, the outcome (library stock 10 mM) was “inactive; censored for cell count”. The z-score under setting [1] was 1.84 (inactive), the z-score under setting [2] was 2.21 (active) and the z-score under setting [3] is 2.12 (active). The cell count worked out at 4940 under setting [1], 5070 under setting [2] and 4020 under setting [3].
For `CCCCC[C@H](O)CC[C@@H]1[C@@H](C/C=C\CCCC(=O)O)[C@@H](O)C[C@H]1O`, the z-score was -1.49 (inactive) and the cell count is 6030.
`CCCCC[C@H](O)/C=C/[C@@H]1[C@H](CCCCCCC(=O)O)[C@@H](O)C[C@H]1O`: the z-score is 0.0726 (inactive) and the cell count turned out to be 4940.
As for `CCN(CC)c1ccc(C2=C(Cl)C(=O)c3ncccc3C2=O)cc1`, the z-score is -0.697 (inactive) and the cell count amounted to 3780.
`Cc1cc(N2CCOCC2)ccc1Nc1nc(NC2CCCCC2)c2[nH]cnc2n1`: the z-score is -0.914 (inactive) under setting [5], -0.363 (inactive) under setting [6], 3.33 (active) under setting [7] and 3.68 (active) under setting [4]. The cell count reads like this: under setting [5], 7450; under setting [6], 5730; under setting [7], 2040; under setting [4], 2130.
`c1nc2nc(Nc3ccc(N4CCOCC4)cc3)nc(NC3CCCCC3)c2[nH]1`: the outcome was “inactive; censored for cell count” (library stock 2 mM) and “inactive; censored for cell count” (library stock 10 mM). Further, the z-score was -0.0131 (inactive) under setting [1] and 1.19 (inactive) under setting [2]. Besides, the cell count worked out at 4690 under setting [1] and 2200 under setting [2].
As to `c1ccc2c(Oc3nc(Nc4ccc(N5CCOCC5)cc4)c4ncn(C5CCCCC5)c4n3)cccc2c1`, the z-score is -0.437 (inactive) and the cell count stood at 5560.
For the compound `NC(N)=NN=Cc1ccc(Cl)c(Cl)c1`, the z-score by setting is: under setting [1], -0.108 (inactive); under setting [2], 0.196 (inactive); under setting [3], -0.953 (inactive); under setting [4], -0.658 (inactive). In addition, the cell count is, setting by setting: under setting [1], 5310; under setting [2], 4750; under setting [3], 4910; under setting [4], 4260.
For the compound `CCCCC[C@H](O)/C=C/[C@H]1[C@H](O)CC(=O)[C@@H]1CCCCCCC(=O)NCCO`, the z-score was 0.115 (inactive) and the cell count amounted to 5420.
